The campaign covered roughly 320,000 compounds. About 22,000 (6.9%) were called active. Not shown: some 27% with an inconclusive outcome. What follows is part of a selection rich in actives, with near analogues and random picks from the rest. Unmarked numbers belong to inactive results. Calls come from the whole dose curve; as a rule, active = well fitted inhibition curve with a large enough effect; inconclusive = small, poorly fitted or top-dose-only effect, or another doubt; inactive = no such curve, though single readings can be large or run the other way.
Assay: Primary qHTS for delayed death inhibitors of the malarial parasite plastid, 96 hour incubation
Conditions: P. falciparum luciferase reporter growth; series mostly up to 28.7 µM; activity change, negative = inhibition: at the top concentration
Excerpt: The goal of this screen is to discover new antimalarial compounds that act by inhibiting the development of the apicoplast in the malarial parasite Plasmodium falciparum. The biochemical processes that make this organelle essential for erythrocytic stage parasites are not well understood. However, antibiotics such as azithromycin and tetracycline, which target the apicoplast translational machinery, have a potent antimalarial effect.
We have developed a cell-based assay that measures parasite growth based on the expression of an integrated copy of a firefly luciferase reporter. To detect small molecules that cause this "delayed death" phenotype, erythrocytes infected with the luciferase-expressing parasites were incubated with compounds for either one or two generations, corresponding to 48 and 96 hours, respectively. Compounds that inhibit parasite growth in the second generation, but not the first, should be enriched in antimalarials that target the apicoplast. Growth inhibition is detected by a decrease in luciferase activity.
Assay Provider: David Fidock and Eric Ekland, Columbia University
Keywords: NIH Roadmap, MLPCN, MLI, MLSMR, qHTS, NCGC, qHTS, malaria, luciferase, viability
Four microliters of infected erythrocytes (2% hematocrit, 0.05% parasitemia final concentration) in culture medium were dispensed and the plates incubated for 96 hours at 37 C in 5% CO2. Two microliters of luciferase detection reagent was added and luminescence was detected by a ViewLux (PerkinElmer) reader.
% is set by controls: 0 for no effect and ±100 for the full control effect; potency is the fitted concentration of half-maximal effect.

Structure (SMILES)	activity change, negative = inhibition	Potency
Cc1ccc(S(=O)(=O)N(C)CC(=O)NC2CCCC2)cc1	-4.78%	–
COc1ccccc1C(=O)NC(CCSC)C(=O)NNC(=O)c1csc(N2CCOCC2)n1 (configuration not stated)	9.49%	–
CN(C(=O)COC(=O)CCCc1c[nH]c2ccccc12)c1c(N)n(Cc2ccccc2)c(=O)[nH]c1=O	2.5%	–
COc1ccc(C(=O)N[C@H](C(=O)NCc2ccccc2)C(C)C)cc1	13.7%	–
CC(=O)c1cccc(NC(=O)C2CCCN(S(=O)(=O)c3cccc4nonc34)C2)c1 (configuration not stated)	5.63%	–
CCc1nc2ccc(C(=O)N3CCN(c4cccc(Cl)c4)CC3)cc2nc1CC	–	7.38 µM (active)
C/C(=N\NC(N)=S)c1ccncc1	17.4%	–
Cc1oc(-c2cccc(Cl)c2)[n+]([O-])c1C	–	5.22 µM (active)
Cc1sc2ncnc(N3CCC(C(=O)Nc4nc5ccc(Cl)cc5s4)CC3)c2c1C	36.2%	–
Cc1cccc(NC(=O)c2nc[nH]c2C(=O)NCC(=O)OCc2ccccc2)c1	22.3%	–
Cc1nnc(Sc2nc3c(c(=O)[nH]c(=O)n3C)n2Cc2ccccc2)s1	-11.4%	–
Cn1ccc(NC(=O)Nc2ccc(Cl)cc2)n1	61.5%	–
CC(C)Nc1ccc(-n2nc3ccccc3[n+]2[O-])cc1	-11.5%	–
COc1ccc(CCNC(=O)C2CCN(c3nn4c(=O)cc(C)nc4s3)CC2)cc1OC	48.4%	–
Cc1cc2ncn(CCCCOc3ccccc3)c2cc1C	–	14.7 µM (active)
CCN(CC(=O)NCc1cccs1)C(=O)c1ccc(OC)c(S(=O)(=O)N2CCOCC2)c1	4.92%	–
Cc1ccc(OCCNC(=O)CCNS(=O)(=O)c2ccc(Br)cc2)cc1	71.1%	–
CCN1C(=O)[C@H]2[C@@H](c3ccc(SC4CCCCC4)c(OC)c3)N[C@@](Cc3ccccc3)(C(=O)OC)[C@H]2C1=O	-29.2%	–
CN(C)c1ccc(Nc2c3c4c(cccc4n(C)c2=O)C(=O)c2ccccc2-3)cc1	–	5.22 µM (active)
CC1(C(=O)OCC(=O)Nc2ncc(Cl)cc2Cl)CC1(Cl)Cl (configuration not stated)	-1.88%	–
CCc1c(C)nc2cc(-c3cccs3)[nH]n2c1=O	–	2.08 µM (active)
CSc1nc(C)nc2c1c(=O)n(C)c(=O)n2C	15.9%	–

Structure (SMILES)	activity change, negative = inhibition	Potency
CCC(C(=O)NC1CCCCC1)N(C(=O)c1snc(C(N)=O)c1N)c1ccc(OC)cc1OC (configuration not stated)	5.62%	–
COc1cccc(CNC(=O)COC(=O)CN2C(=O)NC3(CCCCC3C)C2=O)c1 (configuration not stated)	5.85%	–
CCOC(=O)Nc1ccc2c(c1)N(C(=O)CCCl)c1ccccc1[S@]2=O	-14.6%	–
Cc1ccc(C(=O)Nc2nc(N)n(-c3ccccc3)n2)cc1	40.9%	–
COc1cccc(NC(=O)CN(C)C(=O)CSCc2nc3scc(-c4cccs4)c3c(=O)[nH]2)c1	28.3%	–
O=C(Nc1cccc(F)c1)NC1CCCCCCC1	-19.5%	–
Cc1onc(-c2ccccc2)c1C(=O)N1CCN(S(=O)(=O)c2ccccc2C(F)(F)F)CC1	3.53%	–
CCc1ccc(-c2nn(-c3ccccc3)cc2CSC(=N)N)cc1	33.9%	–
COC(=O)c1ccccc1N=Nc1c(C)[nH][nH]c1=O	-0.0243%	–
COCCN(C(=O)CCC(=O)Nc1ccccn1)C(C(=O)NCCC(C)C)c1ccc(OC)cc1 (configuration not stated)	–	0.522 µM (active)
O=C(NCc1ccccc1CN1CCCC1)c1cccc(S(=O)(=O)Nc2ccc(F)cc2)c1	–	10.4 µM (active)
C/C=N/N(c1ccccc1)c1ccccc1	51.4%	–
N#Cc1c(-c2ccccc2)cc(-c2ccccc2)nc1SCC(=O)O	35.1%	–
CCOC(=O)C1CCN(C(=O)Cn2nc(C)c3c(C)n(-c4ccccc4)nc3c2=O)CC1	62.5%	–
N#C/C(=C/c1ccc(Cl)cc1)NC(=O)c1ccccc1	–	3.7 µM (active)
CC(=O)Nc1ccc(S(=O)(=O)N2CCN(S(=O)(=O)c3cccs3)CC2)cc1	-14.8%	–
O=S(=O)(NC1CCCC1)c1ccc(-n2cnnn2)cc1	0.984%	–
S=C(NCc1ccc(Cl)cc1)NC1CCCCC1	6.71%	–
CCN1C(=O)/C(=C\N2CCN(c3cccc(Cl)c3)CC2)SC1=S	51.9%	–
CCN1c2nc3c(C)cccn3c(=O)c2CC2(C(=O)N(C)C(=O)N(C)C2=O)C1C (configuration not stated)	–	3.29 µM (active)
COc1ccc(-c2nnc(SCC(=O)c3ccco3)n2-c2ccccc2)cc1	-2.46%	–
O=C(Nc1ccc(F)cc1)N1CCCC(c2nc3c(nnn3Cc3ccccc3Cl)c(=O)[nH]2)C1 (configuration not stated)	16.6%	–

Structure (SMILES)	activity change, negative = inhibition	Potency
CCOc1ccc(/C=N\NC(=O)c2c(C)nc3cc(C)ccn23)cc1	10.6%	–
CCOC(=O)C1CCN(C(=O)C2CCN(S(=O)(=O)c3c(C)noc3C)CC2)CC1	–	4.15 µM (active)
O=C(CNC(=O)c1ccccc1F)c1ccc(Br)cc1	68.4%	–
Cc1ccc(NC(=O)CN(C)C(=O)c2ccc(Br)o2)cc1	3.52%	–
C#CCOCCOCCOCCNc1nc(N2CCN(C(=O)[C@H](C(C)C)n3cc(CCO)nn3)CC2)nc(N2CCN(C(=O)[C@H](C(C)C)n3cc(CCO)nn3)CC2)n1	-0.171%	–
CCc1c(C)nc2cc(C)[nH]n2c1=O	–	3.7 µM (active)
Cc1nnc(NC(=O)/C=C/c2ccco2)s1	5.24%	–
Cc1ccccc1N1CCN(C2CCCN(C(=O)c3ocnc3C)C2)CC1 (configuration not stated)	80.8%	–
CCCc1ccc(C(=O)COC(=O)CN2C(=O)NC3(CCCCC3C)C2=O)cc1 (configuration not stated)	-10.4%	–
CN(CC(=O)Nc1ccc(F)c(F)c1F)C(=O)Cn1cnc2c1c(=O)n(C)c(=O)n2C	-15%	–
O=C(NCc1ccccc1)c1onc(CSc2nc3ccccc3[nH]2)c1C(=O)NCc1ccccc1	–	1.85 µM (active)
Cc1cc(C(=O)NCCc2ccc(Cl)cc2)c(C)o1	51.2%	–
Fc1ccccc1N=C1Nc2cccc3cccc1c23	5.56%	–
CCOc1ccccc1-c1nc(CN2CCC(C(=O)N3CCOCC3)CC2)c(C)o1	–	11.7 µM (active)
COc1ccc(NC(=O)CN(C)C(=O)c2n[nH]c3ccccc23)cc1	82.2%	–
CC1CCCCC1NC(=O)/C(C#N)=C/C=C/c1ccccc1[N+](=O)[O-] (configuration not stated)	–	11.7 µM (active)
N=c1c2c3c(sc2ncn1N)CCCCC3	–	3.7 µM (active)
CN1CCN(S(=O)(=O)c2cccc(C(=O)Nc3cccc(S(N)(=O)=O)c3)c2)CC1	27.2%	–
CN(C)C(=O)CCC(=O)N1CCCCC1C(=O)Nc1ccc(Oc2ccccc2F)cc1 (configuration not stated)	0%	–
CN(C)CCCSc1ccccc1NC(=O)/C=C/c1ccccc1	–	12 µM (active)
CC1CCN(c2c(NCc3ccc(C(=O)NCc4ccccc4)cc3)c(=O)c2=O)CC1	1.19%	–
O=C1c2ccccc2C(O)N1Cc1ccccc1Cl (configuration not stated)	59.3%	–

Structure (SMILES)	activity change, negative = inhibition	Potency
O=C(c1cccc(S(=O)(=O)N2CCOCC2)c1)N1CCOCC1	-26.3%	–
O=C(Cn1c(NCCO)nc2ccccc21)c1ccc(Cl)cc1Cl	26.7%	–
COc1ccc(NS(=O)(=O)c2ccc(NC(C)=O)cc2)cc1OC	0.482%	–
COc1ccc(-c2cc(C(=O)n3cnc4ccccc43)c3ccccc3n2)cc1	-15.8%	–
CC(C)(CNC(=O)c1ccc(Cl)c(S(=O)(=O)N2CCc3ccccc3C2)c1)N1CCOCC1	–	7.38 µM (active)
COc1cccc(N2CC(NS(=O)(=O)c3cccs3)CC2=O)c1 (configuration not stated)	8.83%	–
CCOc1cc(N2CCOCC2)c(OCC)cc1NC(=O)COC(=O)[C@H](Cc1c[nH]c2ccccc12)NC(C)=O	7.96%	–
O=C(CN1CCN(c2ccccn2)CC1)Nc1ccc(Br)cc1	24.4%	–
COCCCNc1nc2c(-c3cccc(C)c3)nnn2c2ccc(Cl)cc12	2.68%	–
CC(=O)c1ccc(OCC(O)CN2CCN(S(=O)(=O)c3cccc(Br)c3)CC2)cc1 (configuration not stated)	-27.6%	–
Cc1cc(C(=O)OCC(=O)Nc2nccs2)c2ccccc2n1	20.5%	–
CC1=NNC(=O)C1CC(=O)N/N=C/c1ccncc1 (configuration not stated)	31.8%	–
Cc1ccc(S(=O)(=O)N2CCC(C(=O)N[C@@H](C)C(=O)NCc3ccco3)CC2)cc1	-18.9%	–
COc1cc(OC)cc(C(=O)NCCCn2ccnc2)c1	30.8%	–
Cc1cccc([C@@H]2[C@@H]3C(=O)N(C)C(=O)[C@@H]3[C@@H]3C(=O)Nc4ccccc4C(=O)N23)c1	35.7%	–
O=C(NCCCN1CCOCC1)c1ccc([N+](=O)[O-])cc1[N+](=O)[O-]	18.7%	–
COc1ccc(C(=O)NCC(=O)N/N=C/c2cccnc2)cc1	13.3%	–
COc1ccc(NS(=O)(=O)c2cc(NC(=O)/C=C/c3cc(OC)c(OC)c(OC)c3)ccc2N2CCCCC2)cc1	–	2.08 µM (active)
CC1(C)NC(=O)N(CC(=O)N2CCN(S(=O)(=O)c3ccccc3F)CC2)C1=O	-1.59%	–
CCOc1ccc2[nH]c(C(=O)N/N=C/c3cccc(OC)c3OC)cc2c1	17.8%	–
Cc1ccc(C)c(S(=O)(=O)Nc2cc(C)on2)c1	36.9%	–
CC(=O)NC1CCN(CC(=O)Nc2nccs2)CC1	-1.24%	–

Structure (SMILES)	activity change, negative = inhibition	Potency
Cc1nc2ccc(S(=O)(=O)NCC(=O)NCCN3CCCCC3C)cc2s1 (configuration not stated)	-2.45%	–
COc1ccc(C(=O)NC(=S)NC2CCCCC2)cc1	-0.349%	–
CC(C)C(C(=O)NCc1ccco1)N(CC1CCCO1)C(=O)CNS(=O)(=O)c1ccc(F)cc1 (configuration not stated)	-19.1%	–
Cc1nn(CC(=O)NCC2CCCO2)c(=O)c2cc3ccccc3n12 (configuration not stated)	-29.6%	–
Cc1ccc(NS(=O)(=O)c2ccc3c(c2)n(C)c(=O)c(=O)n3C)c(C)c1	23%	–
CCOc1ccc(C(=O)CCN2CCOCC2)cc1	-16.3%	–
COc1ccccc1C(=O)NCCC(=O)NC1=NCCS1	-7.83%	–
O=C(CCC(=O)n1ncc2ccccc21)NCc1ccccc1Cl	25.6%	–
Cc1nc2ccc(S(=O)(=O)N(C)CC(=O)NC(C)c3ccccc3)cc2s1 (configuration not stated)	25.8%	–
COc1cccc(C(=O)N/N=C(\C)c2cccc(NC(=O)c3ccc(F)cc3)c2)c1OC	42.8%	–
CCc1ccc(Nc2n[n+](-c3ccccc3)c(-c3cccc(Cl)c3Cl)s2)cc1	–	3.7 µM (active)
Cc1ccc(C(=O)OCC(=O)NC(=O)Cc2ccccc2)c(O)c1	-1.22%	–
Cc1ccc(CNC(=O)CSc2nnc3c(n2)[nH]c2ccc(F)cc23)cc1	19.9%	–
COc1ccc(CCNC(=O)CCC(=O)NC2CCCCC2)cc1OC	-3.75%	–
COc1ccc(OC)c(S(=O)(=O)N2CCCC(C(=O)NCCc3ccccc3)C2)c1 (configuration not stated)	-4.5%	–
CCC1Sc2ccc(S(=O)(=O)CCC(=O)NCc3cccs3)cc2NC1=O (configuration not stated)	6.87%	–
CC[C@@H](C)[C@H](NC(=O)CCc1c(C)c2cc3c4c(oc3c(C)c2oc1=O)CCCC4)C(=O)O	7%	–
CC1(C)O[C@@H]2[C@H](O1)[C@@H](COS(=O)(=O)O)O[C@H]2n1ccc(=O)[nH]c1=O	58.2%	–
CCC(C)N(C(=O)COC(=O)c1nc(Cl)ccc1Cl)C1CCS(=O)(=O)C1 (configuration not stated)	8.59%	–

Reference: PubChem BioAssay AID504834 (National Center for Advancing Translational Sciences (NCATS), 2011)
